{"source": "PubChem BioAssay (EPA / NIEHS)", "note": "Results filed as inconclusive are left out. Calls of active or inactive are those of the source. How the source made its calls, unless noted: active means hit-call score of the fitted dose curve at least 0.9, where 1 is the maximum; inconclusive means response in the unintended direction; inactive means score below 0.9.", "data": [{"target": "Peroxisome proliferator-activated receptor gamma (Homo sapiens) (UniProt P37231)", "sequence (P37231 whole entry, looked up, the tested form may be a part)": "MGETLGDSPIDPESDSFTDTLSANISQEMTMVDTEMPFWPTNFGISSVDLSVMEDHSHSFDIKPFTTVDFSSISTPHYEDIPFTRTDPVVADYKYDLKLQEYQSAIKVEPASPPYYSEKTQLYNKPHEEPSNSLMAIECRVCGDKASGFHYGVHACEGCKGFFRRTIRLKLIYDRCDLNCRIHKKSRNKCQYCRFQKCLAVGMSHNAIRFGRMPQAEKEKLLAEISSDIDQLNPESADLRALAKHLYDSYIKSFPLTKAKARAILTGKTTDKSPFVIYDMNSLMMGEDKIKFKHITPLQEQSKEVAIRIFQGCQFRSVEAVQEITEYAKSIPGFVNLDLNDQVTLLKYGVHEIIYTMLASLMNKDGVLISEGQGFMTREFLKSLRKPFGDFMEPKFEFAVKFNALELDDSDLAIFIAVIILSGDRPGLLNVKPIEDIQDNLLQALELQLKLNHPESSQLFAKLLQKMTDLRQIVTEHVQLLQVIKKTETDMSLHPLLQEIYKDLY", "assay": "OT_PPARg_PPARgSRC1_0480: Odyssey Thera (OT) 8-hour Protein-Complementation Assay for Peroxisome Proliferator-activated Receptor Gamma / SRC-1 Co-activator (AID 2283387);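 further: nuclear to cytoplasmic split Venus YFP fluorescence ratio reporting PPARg SRC-1 interaction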", "settings": "not given", "how_it_was_run": "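Split-YFP (IFP1/IFP2) PPARg/SRC-1 reporter, HEK293T, 37 °C, 5% CO2; 8 h compound; formaldehyde fix + Draq5; high-content imaging, N/C ratio, ≥350 cells/image, positive direction vs DMSO.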", "values": [{"smiles": "O=C(O)CC(O)C(=O)O", "note": "(stereo not drawn)", "outcome": "inactive"}, {"smiles": "Nc1ccc(Nc2ccccc2)cc1", "outcome": "inactive"}, {"smiles": "CC(C)CCO", "outcome": "inactive"}, {"smiles": "CC(C)CC(C)(O)C#CC(C)(O)CC(C)C", "note": "(stereo not drawn)", "outcome": "inactive"}, {"smiles": "CCCC(=O)OCC", "outcome": "inactive"}, {"smiles": "O=C(O)CCN(C1(C(=O)NO)CCCC1)S(=O)(=O)c1ccc(Oc2ccc(F)cc2)cc1", "outcome": "inactive"}]}, {"target": "Peroxisome proliferator-activated receptor gamma (Homo sapiens) (UniProt P37231)", "assay": "OT_PPARg_PPARgSRC1_1440: Odyssey Thera (OT) 24-hour Protein-Complementation Assay for Peroxisome Proliferator-activated Receptor Gamma/ SRC-1 Co-activator (AID 2283388)", "settings": "not given", "how_it_was_run": "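Cells carrying the PPARg/SRC-1 fragment-complementation reporter receive compound for 24 hours, are fixed and counterstained with Draq5, then imaged. Increased nuclear relative to cytoplasmic YFP fluorescence above DMSO baseline indicates binding activity.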", "values": [{"smiles": "Cn1cnc([N+](=O)[O-])c1Sc1ncnc2nc[nH]c12", "outcome": "inactive"}, {"smiles": "O=C(O)c1cc(N=Nc2ccc(S(=O)(=O)Nc3ccccn3)cc2)ccc1O", "outcome": "inactive"}, {"smiles": "O=C(CCCCCCCCc1cccnc1)N1CCC(C=C(c2ccccc2)c2ccccc2)CC1", "outcome": "inactive"}, {"smiles": "COc1ccc(-n2nc(C(F)F)cc2-c2ccc(S(C)=O)cc2)cc1", "note": "(stereo not drawn)", "outcome": "inactive"}, {"smiles": "C[C@](N)(Cc1ccc(O)c(O)c1)C(=O)O", "outcome": "inactive"}, {"smiles": "CC1=CC(=O)CC(C)(C)C1", "outcome": "inactive"}, {"smiles": "C=CCCCCCCCCC(=O)O", "outcome": "inactive"}, {"smiles": "CCCCCCc1ccc(O)cc1O", "outcome": "inactive"}, {"smiles": "Nc1nc2ncc(CNc3ccc(C(=O)N[C@@H](CCC(=O)O)C(=O)O)cc3)nc2c(=O)[nH]1", "outcome": "inactive"}, {"smiles": "CCOCCO", "outcome": "inactive"}, {"smiles": "CC[C@H]1OC(=O)[C@H](C)[C@@H](O[C@H]2C[C@@](C)(OC)[C@@H](O)[C@H](C)O2)[C@H](C)[C@@H](O[C@@H]2O[C@H](C)C[C@H](N(C)C)[C@H]2O)[C@](C)(O)C[C@@H](C)C(=O)[C@H](C)[C@@H](O)[C@]1(C)O", "outcome": "inactive"}, {"smiles": "CC[C@H]1CC[C@H](NCc2cc3c(cc2OC)[C@H]2C[C@H]2C(=O)N3C)[C@H](c2ccccc2)N1", "outcome": "inactive"}, {"smiles": "CCN(C(=O)c1cc(C)cc(OC[C@H](C)Nc2ccncc2)c1)C(C)C", "outcome": "inactive"}, {"smiles": "CCn1nc(Cc2ccccc2)cc1C1CCN(C[C@H]2C[C@H](N(C)[C@@H](C(=O)O)C(C)C)C[C@@H]2c2cccc(F)c2)CC1", "outcome": "inactive"}, {"smiles": "COc1ccc2sc(C(=O)Nc3nnn[nH]3)c(OC(C)C)c2c1", "outcome": "inactive"}, {"smiles": "O=C(O)CC(O)C(=O)O", "note": "(stereo not drawn)", "outcome": "inactive"}, {"smiles": "Nc1ccc(Nc2ccccc2)cc1", "outcome": "inactive"}, {"smiles": "CC(C)CC(C)(O)C#CC(C)(O)CC(C)C", "note": "(stereo not drawn)", "outcome": "inactive"}, {"smiles": "CCCC(=O)OCC", "outcome": "inactive"}, {"smiles": "O=C(O)CCN(C1(C(=O)NO)CCCC1)S(=O)(=O)c1ccc(Oc2ccc(F)cc2)cc1", "outcome": "inactive"}]}, {"read-out": "not listed separately", "assay": "CEETOX_H295R_11DCORT: CeeTox H295R High-throughput Steroidogenesis Assay for 11-Deoxycortisol (11DCORT) (AID 2283432; active means hit-call score of the fitted dose curve at least 0.9, where 1 is the maximum; inactive means score below 0.9;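 on AC50: human adrenal H295R cells prestimulated with 10 µM forskolin for 48 h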)", "settings": "actives raise or lower the signal", "how_it_was_run": "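Steroidogenesis in human H295R cells: 48 h chemical exposure after forskolin priming, 11-deoxycortisol measured by LC-MS/MS.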", "values": [{"smiles": "O=c1[nH]c2ccc(S(=O)CCN3CCC(Cc4ccc(F)cc4)CC3)cc2o1", "note": "(stereo not drawn)", "AC50": "5.59 µM (active)"}, {"smiles": "CCCCCCCCO", "outcome": "inactive"}, {"smiles": "COc1ccc(-n2nc(C(F)F)cc2-c2ccc(S(C)=O)cc2)cc1", "note": "(stereo not drawn)", "outcome": "inactive"}, {"smiles": "CC1=CC(=O)CC(C)(C)C1", "outcome": "inactive"}, {"smiles": "COc1cccc(-c2ccc(/C=C\\CN3CCCCCC3)cc2Cl)c1", "outcome": "inactive"}, {"smiles": "C=CCCCCCCCCC(=O)O", "outcome": "inactive"}, {"smiles": "CC(C)=CCCC(C)=CC=O", "outcome": "inactive"}, {"smiles": "CCC(C)(C)C(=O)O[C@H]1C[C@@H](C)C=C2C=C[C@H](C)[C@H](CC[C@@H]3C[C@@H](O)CC(=O)O3)[C@H]21", "AC50": "0.338 µM (active)"}, {"smiles": "CC[C@H]1CC[C@H](NCc2cc3c(cc2OC)[C@H]2C[C@H]2C(=O)N3C)[C@H](c2ccccc2)N1", "outcome": "inactive"}, {"smiles": "Fc1ccccc1[C@@H](F)COC1CCC(Nc2ncnc3[nH]ncc23)CC1", "note": "(stereo partly drawn)", "AC50": "5 µM (active)"}, {"smiles": "Nc1ccc(Nc2ccccc2)cc1", "outcome": "inactive"}, {"smiles": "CC(C)CC(C)(O)C#CC(C)(O)CC(C)C", "note": "(stereo not drawn)", "AC50": "68.2 µM (active)"}]}, {"read-out": "not listed separately", "assay": "CEETOX_H295R_OHPREG: CeeTox H295R High-throughput Steroidogenesis Assay for OH-Pregnenolone (OHPREG) (AID 2283434; active means hit-call score of the fitted dose curve at least 0.9, where 1 is the maximum; inactive means score below 0.9)", "settings": "actives raise or lower the signal", "how_it_was_run": "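Readout: HPLC-MS/MS of 17alpha-hydroxypregnenolone in medium after 48 h chemical exposure of H295R cells pretreated with forskolin. Values fitted bidirectionally relative to DMSO; chemicals reducing viability to 20–70% were retested after 10-fold dilution.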", "values": [{"smiles": "O=c1[nH]c2ccc(S(=O)CCN3CCC(Cc4ccc(F)cc4)CC3)cc2o1", "note": "(stereo not drawn)", "AC50": "3.63 µM (active)"}, {"smiles": "COc1ccc(-n2nc(C(F)F)cc2-c2ccc(S(C)=O)cc2)cc1", "note": "(stereo not drawn)", "outcome": "inactive"}, {"smiles": "CC1=CC(=O)CC(C)(C)C1", "outcome": "inactive"}, {"smiles": "COc1cccc(-c2ccc(/C=C\\CN3CCCCCC3)cc2Cl)c1", "outcome": "inactive"}, {"smiles": "C=CCCCCCCCCC(=O)O", "AC50": "36.5 µM (active)"}, {"smiles": "CC(C)=CCCC(C)=CC=O", "outcome": "inactive"}, {"smiles": "CCC(C)(C)C(=O)O[C@H]1C[C@@H](C)C=C2C=C[C@H](C)[C@H](CC[C@@H]3C[C@@H](O)CC(=O)O3)[C@H]21", "outcome": "inactive"}, {"smiles": "CC[C@H]1CC[C@H](NCc2cc3c(cc2OC)[C@H]2C[C@H]2C(=O)N3C)[C@H](c2ccccc2)N1", "outcome": "inactive"}, {"smiles": "O=C(O)c1cccc(N(Cc2cccnc2)c2ccc(OC(F)F)c(OC(F)F)c2)c1", "outcome": "inactive"}, {"smiles": "Fc1ccccc1[C@@H](F)COC1CCC(Nc2ncnc3[nH]ncc23)CC1", "note": "(stereo partly drawn)", "AC50": "5 µM (active)"}, {"smiles": "Nc1ccc(Nc2ccccc2)cc1", "AC50": "83.7 µM (active)"}, {"smiles": "CC(C)CC(C)(O)C#CC(C)(O)CC(C)C", "note": "(stereo not drawn)", "outcome": "inactive"}]}, {"read-out": "not listed separately", "assay": "CEETOX_H295R_OHPROG: CeeTox H295R High-throughput Steroidogenesis Assay for OH-Progesterone (OHPROG) (AID 2283435; active means hit-call score of the fitted dose curve at least 0.9, where 1 is the maximum; inactive means score below 0.9;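 on AC50: human adrenal H295R cells primed 48 h with 10 µM forskolin; 17alpha-hydroxyprogesterone secreted into medium measured by HPLC-MS/MS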)", "settings": "actives raise or lower the signal", "how_it_was_run": "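Human adrenocortical H295R cells, passage 10 or lower, were treated with chemical for 48 h after forskolin priming, and hormone output in the medium was quantified by LC-MS/MS.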", "values": [{"smiles": "O=c1[nH]c2ccc(S(=O)CCN3CCC(Cc4ccc(F)cc4)CC3)cc2o1", "note": "(stereo not drawn)", "AC50": "5.68 µM (active)"}, {"smiles": "CCCCCCCCO", "outcome": "inactive"}, {"smiles": "COc1ccc(-n2nc(C(F)F)cc2-c2ccc(S(C)=O)cc2)cc1", "note": "(stereo not drawn)", "outcome": "inactive"}, {"smiles": "CC1=CC(=O)CC(C)(C)C1", "outcome": "inactive"}, {"smiles": "COc1cccc(-c2ccc(/C=C\\CN3CCCCCC3)cc2Cl)c1", "outcome": "inactive"}, {"smiles": "C=CCCCCCCCCC(=O)O", "outcome": "inactive"}, {"smiles": "CC(C)=CCCC(C)=CC=O", "outcome": "inactive"}, {"smiles": "CCC(C)(C)C(=O)O[C@H]1C[C@@H](C)C=C2C=C[C@H](C)[C@H](CC[C@@H]3C[C@@H](O)CC(=O)O3)[C@H]21", "AC50": "0.809 µM (active)"}, {"smiles": "CC[C@H]1CC[C@H](NCc2cc3c(cc2OC)[C@H]2C[C@H]2C(=O)N3C)[C@H](c2ccccc2)N1", "outcome": "inactive"}, {"smiles": "O=C(O)c1cccc(N(Cc2cccnc2)c2ccc(OC(F)F)c(OC(F)F)c2)c1", "AC50": "7.82 µM (active)"}, {"smiles": "Fc1ccccc1[C@@H](F)COC1CCC(Nc2ncnc3[nH]ncc23)CC1", "note": "(stereo partly drawn)", "AC50": "3.91 µM (active)"}, {"smiles": "Nc1ccc(Nc2ccccc2)cc1", "AC50": "13.9 µM (active)"}, {"smiles": "CC(C)CC(C)(O)C#CC(C)(O)CC(C)C", "note": "(stereo not drawn)", "outcome": "inactive"}]}]}
